Reference: PubChem BioAssay
Unmarked numbers belong to inactive results. For some assays here: Entries with a potency or affinity are not part of this list. Activity calls are given as the source filed them. Unless noted, no rule for the calls is given here.

How the values were obtained:
[1] = antimalarial activity against Dd2 strain (AID 2302;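 active = growth inhibition above 50% at the single 2 µM test dose, taken to imply half-maximal potency below 2 µM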;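 also: 0% = DMSO untreated growth and 100% = chloroquine plus artemisinin killed control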); settings: P. falciparum Dd2 in RBCs, LDH growth readout, 72 h; at 2 µM; active compounds read high
[2] = human hepatoma cell viability loss – ATP luminescence, cytotoxicity control for P. falciparum antimalarial project, primary screen (AID 2303;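 active = inhibition above 50%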;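 also: 0% = DMSO wells and 100% = digitonin-killed cells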); settings: HepG2 viability, 24-48 h, at 10 µM, active compounds read high
[3] = molecular target: L-lactate dehydrogenase (Plasmodium falciparum (isolate CDC / Honduras)) (UniProt Q27743); test: PfLDH activity inhibition – cell lysate, 3D7 strain, counter-screen for P. falciparum growth inhibition project (AID 2304);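 also: 0% = vehicle and 100% = reference inhibitor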; settings: P. falciparum 3D7 crude extract, LDH APAD/NBT absorbance; at 2 µM; active compounds read high
Chain of L-lactate dehydrogenase (Plasmodium falciparum (isolate CDC / Honduras)) (Q27743 whole entry, looked up): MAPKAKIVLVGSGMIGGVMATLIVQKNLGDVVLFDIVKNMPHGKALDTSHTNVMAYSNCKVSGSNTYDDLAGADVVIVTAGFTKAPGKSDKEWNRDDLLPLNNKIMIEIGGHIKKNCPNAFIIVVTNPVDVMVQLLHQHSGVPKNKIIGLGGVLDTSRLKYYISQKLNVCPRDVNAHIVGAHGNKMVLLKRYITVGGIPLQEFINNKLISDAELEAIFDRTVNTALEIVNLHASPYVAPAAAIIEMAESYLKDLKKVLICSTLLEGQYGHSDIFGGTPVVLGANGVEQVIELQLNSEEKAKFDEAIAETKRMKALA

[4] = inhibition of 3D7 malaria parasite growth – strain 3D7 (AID 2306);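 also: 0% = DMSO wells and 100% = chloroquine plus artemisinin control wells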; settings: P. falciparum 3D7 erythrocytic growth, LDH absorbance, 72 h; at 2 µM; active compounds read high
[5] = molecular target: Calcium-dependent protein kinase 1 (Plasmodium falciparum (isolate 3D7)) (UniProt P62344); test: PfCDPK1 kinase inhibitors, biochemical, TCAMS library (AID 1159585; cut-off not given, nearly all actives have IC50 up to about 0.98 µM;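 also: inhibitors leave more ATP so luminescence rises with inhibition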); settings: recombinant PfCDPK1, Kinase-Glo ATP depletion luminescence
Chain of Calcium-dependent protein kinase 1 (Plasmodium falciparum (isolate 3D7)) (P62344 whole entry, looked up): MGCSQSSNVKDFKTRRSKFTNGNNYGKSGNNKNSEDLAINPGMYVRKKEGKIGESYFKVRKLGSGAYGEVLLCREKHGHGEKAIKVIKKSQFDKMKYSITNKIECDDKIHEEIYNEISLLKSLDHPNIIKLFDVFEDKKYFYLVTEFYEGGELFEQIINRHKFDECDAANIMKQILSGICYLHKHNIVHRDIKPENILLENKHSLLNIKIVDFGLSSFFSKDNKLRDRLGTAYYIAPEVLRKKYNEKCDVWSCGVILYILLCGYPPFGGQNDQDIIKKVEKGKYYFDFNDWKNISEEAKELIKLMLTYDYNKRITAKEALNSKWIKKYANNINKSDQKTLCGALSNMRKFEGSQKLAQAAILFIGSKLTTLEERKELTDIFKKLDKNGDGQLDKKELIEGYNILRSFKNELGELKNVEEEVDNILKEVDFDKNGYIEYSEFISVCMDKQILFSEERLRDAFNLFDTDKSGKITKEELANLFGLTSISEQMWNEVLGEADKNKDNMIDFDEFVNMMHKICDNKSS

[6] = molecular target: Plasmodium falciparum protein kinase 6 (PK6, PF3D7_1337100) (UniProt Q8IDW1); test: PfPK6 kinase inhibitors, biochemical, TCAMS library (AID 1159586); settings: recombinant PfPK6, Kinase-Glo ATP depletion luminescence
Chain of Plasmodium falciparum protein kinase 6 (PK6, PF3D7_1337100) (Q8IDW1 1-305): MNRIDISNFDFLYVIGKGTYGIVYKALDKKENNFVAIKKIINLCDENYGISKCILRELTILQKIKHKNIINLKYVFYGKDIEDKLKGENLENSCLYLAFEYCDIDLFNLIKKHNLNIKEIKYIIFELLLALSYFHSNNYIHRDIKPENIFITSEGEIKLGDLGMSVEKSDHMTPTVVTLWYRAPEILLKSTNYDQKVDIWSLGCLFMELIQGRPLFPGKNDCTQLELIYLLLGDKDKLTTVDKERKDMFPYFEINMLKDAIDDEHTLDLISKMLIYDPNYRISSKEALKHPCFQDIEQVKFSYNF

[7] = molecular target: Protein kinase 7 (PK7), Plasmodium falciparum 3D7 (PF3D7_0213400) (UniProt Q7YTF7); test: inhibition of Plasmodium PK7 catalytic activity – biochemical, TCAMS antimalarial set, Kinase-Glo luminescence (AID 1159587); settings: recombinant PfPK7, Kinase-Glo ATP depletion luminescence
Chain of Protein kinase 7 (PK7), Plasmodium falciparum 3D7 (PF3D7_0213400) (Q7YTF7 1-343): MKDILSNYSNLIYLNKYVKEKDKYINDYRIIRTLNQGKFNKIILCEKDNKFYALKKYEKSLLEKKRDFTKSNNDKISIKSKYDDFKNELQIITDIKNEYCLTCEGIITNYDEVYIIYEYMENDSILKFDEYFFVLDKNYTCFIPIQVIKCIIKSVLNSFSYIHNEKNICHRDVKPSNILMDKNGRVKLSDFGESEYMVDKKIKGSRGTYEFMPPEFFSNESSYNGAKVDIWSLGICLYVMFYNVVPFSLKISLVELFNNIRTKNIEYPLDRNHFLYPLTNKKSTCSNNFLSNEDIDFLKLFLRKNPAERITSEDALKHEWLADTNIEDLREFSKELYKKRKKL

[8] = molecular target: Calcium-dependent protein kinase 4 (Plasmodium falciparum (isolate 3D7)) (UniProt Q8IBS5); test: PfCDPK4 kinase inhibitors, biochemical, TCAMS library (AID 1159588; cut-off not given, nearly all actives have IC50 up to about 0.91 µM); settings: recombinant PfCDPK4, Kinase-Glo ATP depletion luminescence
Chain of Calcium-dependent protein kinase 4 (Plasmodium falciparum (isolate 3D7)) (Q8IBS5 whole entry, looked up): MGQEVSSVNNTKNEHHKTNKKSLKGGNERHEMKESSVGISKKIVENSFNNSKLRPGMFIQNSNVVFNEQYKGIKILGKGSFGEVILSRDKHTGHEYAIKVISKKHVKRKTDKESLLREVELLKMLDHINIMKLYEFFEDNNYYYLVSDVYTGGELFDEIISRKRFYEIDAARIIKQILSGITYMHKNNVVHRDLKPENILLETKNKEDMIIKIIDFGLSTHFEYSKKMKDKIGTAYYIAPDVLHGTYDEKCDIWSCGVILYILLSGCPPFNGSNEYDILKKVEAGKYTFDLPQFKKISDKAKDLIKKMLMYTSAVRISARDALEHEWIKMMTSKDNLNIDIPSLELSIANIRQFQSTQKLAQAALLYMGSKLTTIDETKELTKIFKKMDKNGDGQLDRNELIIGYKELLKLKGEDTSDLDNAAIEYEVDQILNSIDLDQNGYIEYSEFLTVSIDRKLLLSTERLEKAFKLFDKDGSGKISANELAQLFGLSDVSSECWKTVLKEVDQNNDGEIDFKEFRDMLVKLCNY

SMILES	growth inhibition [1]	inhibition [2]	inhibition [3]	growth inhibition [4]	outcome [5]	outcome [6]	outcome [7]	outcome [8]
CC(C)(C)CCN1CCC(CNC(=O)c2cc(-c3cccc(C(F)(F)F)c3)cs2)C1 (stereo not given)	13%	47%	-1%	93% (active)	inactive	inactive	inactive	inactive
Cc1cc(=O)c(-c2cccc(Oc3ccc(Cl)cc3)c2)c(C)[nH]1	95% (active)	-2%	-4%	96% (active)	inactive	inactive	inactive	inactive
N=c1ccn(CC(=NO)c2ccc(Cl)c(Cl)c2)cc1	81% (active)	23%	-2%	87% (active)	inactive	inactive	inactive	inactive
COC(=O)C(c1ccc(NC(=O)[C@H](CC(C)C)NC(=O)OC(C)(C)C)cc1)c1ccc(NC(=O)[C@H](CC(C)C)NC(=O)OC(C)(C)C)cc1	42%	0%	2%	94% (active)	inactive	inactive	inactive	inactive
CCOc1c(C)cc(C(F)(F)F)cc1CNCCCNc1cc(=O)c2ccccc2[nH]1	1%	-1%	-7%	97% (active)	inactive	inactive	inactive	inactive
O=C(/C=C/c1ccccc1F)NC1CCC(CCN2CCc3ccc(-c4cccnc4)cc3CC2)CC1 (stereo not given)	5%	34%	-4%	92% (active)	inactive	inactive	inactive	inactive
CCc1nc(N)nc(N)c1-c1ccc(F)c(F)c1	-1%	58% (active)	-3%	98% (active)	inactive	inactive	inactive	inactive
O=C(NC1CCC1)C1CCN(C(c2ccccc2)c2cc(F)cc(F)c2)CC1 (stereo not given)	72% (active)	0%	-2%	94% (active)	inactive	inactive	inactive	inactive
CN(C)CCC1CCCc2ccc(NC(=O)Nc3ccc(-c4ccncc4)c4ccccc34)cc21 (stereo not given)	27%	34%	6%	89% (active)	inactive	inactive	inactive	inactive
O=C(c1cnn(-c2ccccc2)c1C(F)(F)F)N1CCN(c2ccnc3cc(Cl)ccc23)CC1	94% (active)	34%	6%	89% (active)	inactive	inactive	inactive	inactive
c1cc(CN2CCC(CCN3CCCCC3)CC2)cc(-c2cccc(-c3nc4ccccc4[nH]3)c2)c1	101% (active)	95% (active)	-3%	100% (active)	inactive	inactive	inactive	inactive
CCCCCCN1CCCN(Cc2cccc(C(=O)Nc3ccc(C(C)(C)C)cc3)c2)CC1	23%	41%	0%	93% (active)	inactive	inactive	inactive	inactive
CCC1CN2CCc3c([nH]c4ccccc34)C2CC1CC1=NCCc2c1[nH]c1ccccc21 (stereo not given)	47%	20%	-8%	100% (active)	inactive	inactive	inactive	inactive
O=C(CNC1=NCCN1)Nc1ccc(NC(=O)Nc2ccc(NC(=O)CNC3=NCCN3)cc2)cc1	75% (active)	-5%	-2%	90% (active)	inactive	inactive	inactive	inactive
Oc1ccc(CCCNc2nc(NCc3cccc4ccccc34)nc(N3CCCNCC3)n2)cc1	62% (active)	98% (active)	-2%	96% (active)	inactive	inactive	inactive	inactive
O=C(c1ccc(-c2cnc3[nH]cc(-c4ccc(C(=O)N5CCOCC5)cc4)c3c2)cc1)N1CCOCC1	-3%	19%	-4%	91% (active)	inactive	inactive	inactive	inactive
CCCNC(=O)C1Cc2c([nH]c3ccc(Br)cc23)C2(CCN(CCc3ccccc3)CC2)N1 (stereo not given)	49%	16%	-8%	99% (active)	inactive	inactive	inactive	inactive
Cc1cccc(CN2CCCN(Cc3ccc(C(=O)Nc4ccc(C)c(F)c4)cc3)CC2)c1	3%	47%	-4%	85% (active)	inactive	inactive	inactive	inactive
C=CC[C@H](NC(=O)c1ccc(NS(=O)(=O)c2ccc3nc(N)[nH]c(=O)c3c2)cc1)C(=O)OCCCC	2%	61% (active)	1%	97% (active)	inactive	inactive	inactive	inactive
Cc1cccc2[nH]c(-c3cccc(-c4cccc(NC(=O)Nc5ccsc5)c4)c3)nc12	41%	15%	-3%	102% (active)	inactive	inactive	inactive	inactive

SMILES	growth inhibition [1]	inhibition [2]	inhibition [3]	growth inhibition [4]	outcome [5]	outcome [6]	outcome [7]	outcome [8]
CN1CCC(N(Cc2ccc(-c3ccc(C(F)(F)F)cc3)nc2)C(=O)Cn2c(CCc3cccc(F)c3F)cc(=O)c3ccccc32)CC1	85% (active)	60% (active)	3%	91% (active)	inactive	inactive	inactive	inactive
COc1ccc2nc3cc(Cl)ccc3c(N)c2c1	100% (active)	100% (active)	-5%	102% (active)	inactive	inactive	inactive	inactive
O=C(Nc1cccc(CN2CCCN(CCc3ccccc3)CC2)c1)c1ccc(Cl)c(Cl)c1	15%	41%	-5%	86% (active)	inactive	inactive	inactive	inactive
Cc1nn(CCOC(=O)NC(NCC2COc3ccccc3O2)C(Cl)(Cl)Cl)cc1[N+](=O)[O-] (stereo not given)	99% (active)	-9%	2%	99% (active)	inactive	inactive	inactive	inactive
CC(C)CCCC(C)(C)NC[C@@H](O)[C@H](Cc1ccccc1)NC(=O)c1cccc(CCC2CC2)c1	52% (active)	100% (active)	0%	98% (active)	inactive	inactive	inactive	inactive
COc1ccc(C=Cc2cc(N)c3ccccc3n2)cc1	16%	38%	5%	93% (active)	inactive	inactive	inactive	inactive
COc1ccc(CNC2CCN(c3ccc(NC(=O)c4cccc(Cl)c4)cc3)CC2)cc1OC	13%	26%	6%	96% (active)	inactive	inactive	inactive	inactive
O=C(Nc1cccc(Cl)c1N1CCOCC1)C(Cl)(Cl)Cl	95% (active)	3%	-3%	96% (active)	inactive	inactive	inactive	inactive
O=C(c1c(-c2[nH]c3ccccc3c2C(=O)C(F)(F)F)[nH]c2ccccc12)C(F)(F)F	99% (active)	18%	3%	97% (active)	inactive	inactive	inactive	inactive
COc1ccc2nccc(N3CCC(CCNCc4ccc5c(n4)NC(=O)CS5)CC3)c2c1	86% (active)	55% (active)	-1%	101% (active)	inactive	inactive	inactive	inactive
Nc1nc(N)c2c(ccn2Cc2cc3c(cc2Cl)OCO3)n1	11%	67% (active)	-3%	98% (active)	inactive	inactive	inactive	inactive
COc1ccc(NC(=O)NC2CCN(c3ccnc4cc(Cl)ccc34)CC2)cc1	64% (active)	5%	-10%	83% (active)	inactive	inactive	inactive	inactive
C=CCn1c(Cc2ccccc2)nnc1Sc1ccc(C#N)c([N+](=O)[O-])c1	43%	7%	2%	86% (active)	inactive	inactive	inactive	inactive
O=C(N[C@@H](CC1CCCCC1)C(=O)NC1CCCCC1)c1ccc(O)c(-c2cccc(C(F)(F)F)c2)c1	95% (active)	-7%	-1%	100% (active)	inactive	inactive	inactive	inactive
Clc1cc2c(Nc3ccc(Oc4ccccc4)cc3)ccnc2cc1-c1ccc(CNCCN2CCOCC2)o1	89% (active)	-2%	-4%	100% (active)	inactive	inactive	inactive	inactive
CCOC(=O)CCc1cc(F)c(F)c(OC[C@H](O)CNC(C)(C)C(O)c2ccc3ccccc3c2)c1 (stereo not given in full)	92% (active)	12%	-4%	99% (active)	inactive	inactive	inactive	inactive
FC(F)(F)c1ccc2nc(-c3ccc(-c4cccc(CNCc5ccccc5)c4)cc3)[nH]c2c1	43%	-2%	-5%	100% (active)	inactive	inactive	inactive	inactive
Cc1ccc(C)c(C2CCN(CCCCNC(=O)c3ccc(NC(=O)c4ccc(Cl)cc4)cc3)CC2)c1	13%	15%	7%	94% (active)	inactive	inactive	inactive	inactive
O=C(Nc1ccc(SC(F)(F)F)cc1)Nc1ccc(Cl)c(Cl)c1	99% (active)	15%	4%	98% (active)	inactive	inactive	inactive	inactive
NC1=NC(C=Cc2ccccc2)N(OCCCCCCON2C(N)=NC(N)=NC2C=Cc2ccccc2)C(N)=N1 (stereo not given)	94% (active)	17%	3%	97% (active)	inactive	inactive	inactive	inactive
